{"source": "PubChem BioAssay AID868", "about": "(SRMLSC, 2007)", "note": "Hit rate of the full screen: of about 190,000 compounds, about 3,500 (1.8%) were called active. This excerpt belongs to a sample that is enriched for actives. A number with no mark means an inactive call.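 The calls were made as follows: active = inhibition above a set limit, 3 SD over mean compound inhibition (cut at about 8.4% in these data); inactive = the rest.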", "data": [{"assay": "inhibitors of the yeast RAM network, primary screen, dse1pr::URA3 reporter, 5-FOA selection (AID 868);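 also: 0% = DMSO-only wells with no growth and 100% = 10 µM 1-NA-PP1 full growth; inhibition rescues growth on 5-FOA so higher OD means more RAM inhibition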", "conditions": "S. cerevisiae dse1pr::URA3 reporter, 5-FOA growth OD615, 2 d; at 50 µM; hits give high values; analog-sensitive cbk1-as2 kinase mutant strain", "values": [{"compound": "COc1ccc(NC(=O)/C(C#N)=C\\c2cc(OC)c(OCc3ccc(C(=O)O)cc3)cc2Br)cc1", "inhibition": "8.75% (active)"}, {"compound": "CCC(C(=O)OCC(=O)Nc1ccccc1-c1ccccc1)c1ccccc1", "note": "(configuration not stated)", "inhibition": "6.39%"}, {"compound": "Cc1cc(C)c2c(-n3cccc3)c(NC(=O)OCc3ccccc3)sc2n1", "inhibition": "5.58%"}, {"compound": "O=C(c1cc2c(s1)CCC2)N1CCN(c2ccccc2)CC1", "inhibition": "4.37%"}, {"compound": "COc1ccc2c(c1)CCc1c(C(=O)N3CCCC3)noc1-2", "inhibition": "2.15%"}, {"compound": "CC(C(=O)NC1CCCC1)N(c1ccc(Oc2ccccc2)cc1)S(C)(=O)=O", "note": "(configuration not stated)", "inhibition": "-0.13%"}, {"compound": "CC(=O)Nc1ccc(Nc2nc3c(S(=O)(=O)c4ccc(C)c(C)c4)nnn3c3ccccc23)cc1", "inhibition": "7.93%"}, {"compound": "NS(=O)(=O)c1cccc(NC(=O)CSc2nc3ccccc3n2-c2ccccc2)c1", "inhibition": "6.21%"}, {"compound": "CN1CCN(C(=O)CCc2ncc(C(F)(F)F)cc2Cl)CC1", "inhibition": "-0.55%"}, {"compound": "O=C1OCC2=C1C(c1ccccc1)CC(=O)N2c1cccc(F)c1", "note": "(configuration not stated)", "inhibition": "0.77%"}, {"compound": "CCc1nnc(NC(=O)c2cccs2)s1", "inhibition": "1.49%"}, {"compound": "CCCCOc1ccc(C(=O)NCc2ccco2)cc1", "inhibition": "0.66%"}, {"compound": "CCN(CC)S(=O)(=O)c1ccc(N(C)Cc2ccc(C(F)(F)F)cc2)nc1", "inhibition": "11.1% (active)"}, {"compound": "CN1CCN(c2ccc(S(=O)(=O)N3CCCCC3)cc2NC(=O)Cc2ccccc2F)CC1", "inhibition": "1.32%"}, {"compound": "O=C(C1=C[C@H](c2ccc(C(F)(F)F)cc2)C[C@H](OCc2ccc(CO)cc2)O1)N1CCN(Cc2ccccc2)CC1", "inhibition": "2.29%"}, {"compound": "N/C(=N\\OC(=O)Cc1ccc([N+](=O)[O-])cc1)c1ccccn1", "inhibition": "1.23%"}, {"compound": "CC1CCCN(CC(O)COCc2ccccc2)C1", "note": "(configuration not stated)", "inhibition": "3.48%"}, {"compound": "Cn1nc(C(F)(F)F)c(C(=O)Nc2cccc(C(F)(F)F)c2)c1SCc1ccc(Cl)cc1", "inhibition": "7%"}, {"compound": "CCOC(=O)c1c(NC(=S)NC(=O)c2ccco2)sc2c1CCCC2", "inhibition": "4.55%"}, {"compound": "Cc1cccc(C(=O)Nc2ccc3c(c2)C(=O)N(CC(C)C)C3=O)c1", "inhibition": "3.29%"}, {"compound": "CCn1c(COc2ccccc2)nnc1SCC(=O)Nc1ccc2c(c1)OCCO2", "inhibition": "9.4% (active)"}, {"compound": "CCOC(=O)CNc1nc(Cl)nc(Nc2ccccc2)n1", "inhibition": "5.04%"}, {"compound": "COc1ccccc1NC(=O)CSc1nc2sc(C)c(C)c2c(=O)n1Cc1ccco1", "inhibition": "4.61%"}, {"compound": "O=C(CCN1C(=O)/C(=C/c2cccs2)SC1=S)NNC(=O)c1cccc(O)c1", "inhibition": "9.69% (active)"}, {"compound": "COC(=O)c1ccccc1Sc1c(/C=N/OCc2ccc(Cl)cc2)c(C(F)(F)F)nn1C", "inhibition": "8.63% (active)"}, {"compound": "CCC1CCCCN1C(=O)CSc1nc(C)cc(C)n1", "note": "(configuration not stated)", "inhibition": "-1.36%"}, {"compound": "Cc1nccn1CCCNC(=O)CC1C(=O)NCCN1Cc1ccc(Cl)c(F)c1", "note": "(configuration not stated)", "inhibition": "-1.07%"}, {"compound": "C=C(C)C1CC=C(C)/C(=N/NC(=O)CCCNc2cccc(C)c2)C1", "note": "(configuration not stated)", "inhibition": "0.96%"}, {"compound": "COc1cccc(OC)c1C(=O)Nc1ccc(N2CCCCC2)cc1", "inhibition": "0.91%"}, {"compound": "COc1cccc(NC(=S)N(CCc2c(C)[nH]c3ccccc23)Cc2ccco2)c1", "inhibition": "7.14%"}, {"compound": "CC1CCN(C(=S)c2cccc(O)c2)CC1", "inhibition": "0.5%"}, {"compound": "CCCCc1nc(NCCN)c(C#N)c2c1CSC(C)(C)C2", "inhibition": "1.35%"}, {"compound": "O=C1Cc2ccccc2Sc2ccc(Cl)cc21", "inhibition": "9.58% (active)"}, {"compound": "Cc1ccc(N=Nc2c(C)[nH]n(-c3ccccc3)c2=O)cc1", "inhibition": "13.2% (active)"}, {"compound": "CCCCc1nc(NCc2ccccc2)c(C#N)c2c1CCCC2", "inhibition": "8.74% (active)"}, {"compound": "CC(C)=CCCC1(C)C=Cc2c(ccc3c2[nH]c2cc(O)c(C)cc23)O1", "note": "(configuration not stated)", "inhibition": "21.4% (active)"}, {"compound": "CN(CC(=O)Nc1ccc(S(=O)(=O)N2CCCC2)cc1)Cc1ccc(Cl)c(Cl)c1", "inhibition": "-0.13%"}, {"compound": "COc1ccccc1Cn1c(=S)[nH]c2cc(C(=O)N3CCN(C)CC3)ccc2c1=O", "inhibition": "2.83%"}, {"compound": "Cc1ccc(C(=O)c2c(NC(=O)c3ccccc3)sc(C)c2C)cc1", "inhibition": "12.9% (active)"}, {"compound": "Brc1ccc(C2=CC(c3ccco3)n3ncnc3N2)cc1", "note": "(configuration not stated)", "inhibition": "0.23%"}, {"compound": "C/C(=N\\Nc1nc(N2CCOCC2)nc(N2CCOCC2)n1)c1ccc([N+](=O)[O-])cc1", "inhibition": "1.78%"}, {"compound": "CCN(CCn1cccn1)Cc1nc(-c2ccc(C(=O)OC)cc2)no1", "inhibition": "0.13%"}, {"compound": "N#Cc1nc(Cc2ccccc2)oc1NCCc1ccccc1", "inhibition": "2.28%"}, {"compound": "COc1cc(C2C(C(=O)c3ccc(C)o3)=C(O)C(=O)N2Cc2cccnc2)ccc1O", "note": "(configuration not stated)", "inhibition": "0.23%"}, {"compound": "COc1ccc(/C=C/C(=O)c2cc(Br)ccc(=O)c2O)cc1", "inhibition": "1.75%"}, {"compound": "Cc1ccc(NC(=O)COc2ccc(-n3ccnc3)cc2)cc1Cl", "inhibition": "19.6% (active)"}, {"compound": "CCN(CC)CCNC(=O)c1sc2ncn(CC(=O)Nc3ccc(C)c(Cl)c3)c(=O)c2c1C", "inhibition": "0.37%"}, {"compound": "NC1=NC2(CCCCC2)N(c2ccc(F)cc2F)C(N)=N1", "inhibition": "0.5%"}, {"compound": "CC(=O)Nc1ccccc1NC(=O)c1cc(C)cc(C)c1", "inhibition": "1.49%"}, {"compound": "O=C(NCc1cccs1)C(=O)NCC1OCCCN1S(=O)(=O)c1ccc(F)cc1", "note": "(configuration not stated)", "inhibition": "3.25%"}, {"compound": "COc1ccc([N+](=O)[O-])cc1NC(=O)CCc1ccccc1", "inhibition": "0.95%"}, {"compound": "Cc1c(NC(=S)Nc2ccccc2)c(=O)n(-c2ccccc2)n1C", "inhibition": "2.71%"}, {"compound": "Cc1cc(=O)[nH]c(N/N=C/c2c(C)nn(-c3ccccc3Cl)c2Cl)n1", "inhibition": "1.7%"}, {"compound": "COC(=O)C1=C(C(=O)OC)C(c2cc([N+](=O)[O-])ccc2O)c2sc(=O)[nH]c2S1", "note": "(configuration not stated)", "inhibition": "-0.84%"}, {"compound": "CCOc1ccc(/C=N/Nc2nncc(-c3ccccc3)n2)cc1OC", "inhibition": "-0.12%"}, {"compound": "O=c1c2ccccc2c(-c2ccccc2)nn1Cc1ccccc1", "inhibition": "6.51%"}, {"compound": "COCC(C)NCc1cc(Br)ccc1OC", "note": "(configuration not stated)", "inhibition": "1.56%"}]}]}
